Source: PubChem
HT1080 IDH1KD tx: HT-1080 IDH1 knockdown cell toxicity (counter line). HT-1080 IDH1 knockdown viability, ATP luminescence, 48 h. Potency, µM (doses to about 46.1 µM), for the others: top-dose activity, negative = toxicity, hits mostly cytotoxic. 360,000 compounds, 2% hits. AID 686971;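 note: 0% = DMSO wells and -100% = cell-free medium wells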
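Cytotoxicity counter-line: IDH1KD HT-1080, 48 h, CellTiter-Glo. Curves classed by r2, magnitude and activity.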
DT40 TDP1 CPT: growth inhibition of DT40 Tdp1-/-;hTDP1 cells with camptothecin (screen for TDP1 inhibitors); 420,000 compounds, 12% hits; Potency, µM (doses to about 46.2 µM), inactives show at the top dose activity change, negative = growth inhibition, usual class: inhibitors; chicken DT40 Tdp1-/-;hTDP1 cells + 20 nM CPT, ATP luminescence, 48 h; note: nearly all actives have a fitted effect of over 55% in size
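Chicken DT40 Tdp1-/- cells stably complemented with human TDP1 were seeded at 400 cells/well in medium containing 20 nM camptothecin, exposed to pin-transferred compounds, and grown at 37 °C for at least 48 hr. Viability was read as ATP luminescence.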
DT40 TDP1 no CPT: qHTS for Inhibitors of human tyrosyl-DNA phosphodiesterase 1 (TDP1): qHTS in cells in absence of CPT; 420,000 compounds, 15% hits; DT40 Tdp1-/- hTDP1 cells, no CPT, ATP luminescence, 48 h; Potency, µM (series often up to 46.2 µM), without a hit: at the top dose activity change, negative = growth inhibition, hits mostly inhibitors; note: nearly all actives have a fitted effect of over 55% in size
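Camptothecin absent (DMSO only). Human TDP1-complemented DT40 knockout cells, 400 cells/well, 37 °C for minimum 48 hr; ATP measured via CellTiter-Glo, 30 min dark incubation, luminescence.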
KB-3-1 tox: kills parental KB-3-1 adenocarcinoma cells. KB-3-1 viability, CellTiter-Glo ATP luminescence, 72 h. 400,000 compounds, 1.4% hits. Potency, µM (doses to about 46.1 µM), usual class: cytotoxic; note: nearly all actives have a fitted effect of over 60% in size
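KB-3-1 parental drug-naive adenocarcinoma cells in DMEM/10% FBS, incubated 72 h at 37 C with pin-transferred compounds across a concentration series. Viability by CellTiter-Glo luminescence; concentration-response curves fitted after normalization.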
HT1080-NT tox: kills 2HG-producing HT-1080-NT fibrosarcoma cells | HT-1080-NT fibrosarcoma viability, CellTiter-Glo ATP luminescence, 48 h | Potency, µM (titrated, usually from 46.1 µM), inactives show at the highest dose activity, negative = less viability, most hits filed as cytotoxic | 360,000 compounds, 1.6% hits;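 note: NT is the 2HG producing partner of a matched IDH1 knockdown line; 0% = DMSO-treated cells and -100% = media-only wells without cells; nearly all actives have a fitted effect of over 55% in size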
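750 cells/well, RPMI + 5% FBS; 2 h settle, compound pin-transfer, 48 h at 37 degrees C. CellTiter-Glo 10 min RT, luminescence. Normalized to DMSO and media-only wells.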
KB-V1 cytotox: KB-V1 MDR subline cytotoxicity. KB-V1 MDR cells viability, CellTiter-Glo, 72 h. Potency, µM (doses to about 46.1 µM), usual class: cytotoxic. 400,000 compounds, 3.4% hits. AID 1347076; note: nearly all actives have a fitted effect of over 60% in size
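Compound-treated KB-V1 multidrug-resistant cells, 72 h, 37 degrees C; viability by CellTiter-Glo. Fitted qHTS curves give the values.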
* marks the source's active call; other numbers are inactive results; i = inactive; ? = inconclusive; . = no result shown. A selection: hits, their analogues and other compounds. The true share with any hit is near 19%. Calls come from the whole dose curve; as a rule, active = well fitted curve in the direction sought with a large enough effect; inconclusive = small, poorly fitted or top-dose-only effect, or another doubt; inactive = no such curve, though single readings can be large; an effect the other way counts as inactive or inconclusive. Unless noted, % is set by controls: 0 for no effect and ±100 for the full control effect; potency is the fitted concentration of half-maximal effect.

SMILES	HT1080 IDH1KD tx	DT40 TDP1 CPT	DT40 TDP1 no CPT	KB-3-1 tox	HT1080-NT tox	KB-V1 cytotox
CCOC(=O)c1ccc(NC(=S)N(CCCN2CCN(C)CC2)Cc2cccs2)cc1	?	-27.8%	-13.8%	i	?	i
Fc1ccc(Oc2ccnc(Cl)n2)c(Cl)c1	5.7%	18.9%	-1.9%	i	1.6%	i
COc1ccc(Cl)cc1C(=O)C1CCCN(Cc2cnc(N3CCOCC3)s2)C1 (configuration not stated)	-13.7%	?	29.1µM*	i	-0.2%	?
COc1cc(C(=O)NCCOc2cccc(C)c2)c(Br)c(OC)c1OC	2.1%	-0.5%	-8.9%	i	4.6%	i
COC(=O)N/N=C/c1cc(C)n(-c2cccc3ccccc23)c1C	0.8%	-29.7%	-25.8%	?	-4.4%	20.6µM*
CCOC(=O)C1(CCOC)CCN(Cc2ccccc2-c2ccco2)CC1	-1.6%	?	?	i	3.5%	i
Cc1ccccc1NC(=S)NCc1ccc2c(c1)cc(C)n2C	?	2.91µM*	3.26µM*	?	14.6µM*	20.6µM*
CN(c1ccc(S(=O)(=O)N2CCOCC2)cn1)C1CCCCC1	-7.3%	-62.1%	23.1µM*	i	-1.4%	i
CC(C)(C)n1nnnc1C(c1ccccc1OC(F)(F)F)N1CCN(C/C=C/c2ccccc2)CC1 (configuration not stated)	?	20.6µM*	14.6µM*	?	?	?
CSCCC(NC(=O)c1ccccc1Br)C(=O)N1CCN(C/C=C/c2ccccc2)CC1 (configuration not stated)	?	2.59µM*	?	i	-6.7%	?
C#CCOCCOCCOCCNc1nc(N2CCN(C(=O)CCCCCCCCCCNC(=O)Cn3cc(C[C@@H](C)O)nn3)CC2)nc(N2CCN(C(=O)CCCCCCCCCCNC(=O)[C@@H]([C@H](C)CC)n3cc(CCCCCN)nn3)CC2)n1	23.1µM*	13µM*	5.8µM*	23.1µM*	18.4µM*	i
COc1ccc(CNc2nc3ccccc3n2Cc2ccc(C)cc2)cc1OC	8.7%	?	?	i	-1.0%	3.26µM*
C=CCc1ccc(OCCCN2CCCC(C)C2)c(OC)c1 (configuration not stated)	-13.4%	-5.0%	?	i	5.5%	?
O=C1c2cccc3cccc(c23)C(=O)N1/N=C/c1ccc(O)cc1O	4.2%	-1.1%	-24.8%	i	-3.9%	i
Cc1ccc(-n2cnc3c(=O)[nH]cnc32)cc1	10.9%	-6.2%	9.1%	?	0.5%	9.2µM*
Fc1ccc2cc(-c3ccsc3)ncc2c1	17.3%	0.4%	-12.4%	i	15.6%	i
CC1CN(C(=O)CSc2nnc(NC(=O)NC(C)(C)C)s2)CC(C)O1 (configuration not stated)	6.2%	-27.7%	?	i	5.9%	i
Nc1nc2c(nc(SCc3ccccc3Br)n2[C@@H]2O[C@H](CO)[C@@H](O)[C@H]2O)c(=O)[nH]1	5.0%	9.3%	-12.0%	i	16.6%	?
COc1ccc(Nc2nnc(SCC(=O)NC3CCCC3)s2)cc1	-17.2%	-20.7%	?	i	-13.9%	?
CC1CCN(C(=O)CCN2C(=O)C3C4C=CC(C4)C3C2=O)CC1 (configuration not stated)	0.1%	14.7%	-3.6%	i	9.1%	i
Cc1cc2nc(C3CCCCC3)c(Cc3ccccc3)n2c(C)c1Br	-23.8%	?	23.1µM*	i	-14.6%	i
O=C(CCS(=O)(=O)c1ccc(Cl)cc1)NCCN1C(=O)S/C(=C\c2ccccc2F)C1=O	-3.7%	?	16.4µM*	i	-9.8%	13µM*
COc1cccc2cc(C(=O)NCCc3c(C)[nH]c4ccc(F)cc34)c(=O)oc12	.	.	.	i	.	i
Cc1ccc(OCCN2C(=O)C(=O)c3cc(C)ccc32)cc1	?	0.92µM*	?	?	-26.8%	?
COc1ccc(C(=O)N/N=C/c2cc3ccccc3[nH]c2=O)cc1	7.5%	-18.5%	7.0%	i	-19.6%	i
SMILES	HT1080 IDH1KD tx	DT40 TDP1 CPT	DT40 TDP1 no CPT	KB-3-1 tox	HT1080-NT tox	KB-V1 cytotox
S=C(c1cn(CCOc2cccc3ccccc23)c2ccccc12)N1CCCC1	-15.6%	10.3µM*	13µM*	18.4µM*	-1.2%	?
O=S(=O)(c1ccccc1Cl)N1CCN(c2nc(-c3ccccc3)nc3ccccc23)CC1	.	-25.8%	?	i	.	?
CCOC(=O)c1cc(C)n(CC2CCC(C(=O)Nc3cc(OC)cc(OC)c3)CC2)c1C (configuration not stated)	.	?	23.1µM*	.	.	.
CC(/C=N/NC(=O)c1nnn(-c2nonc2N)c1CN(C)C)=C\c1ccco1	-3.4%	-19.0%	-21.9%	i	0.5%	i
O=C(NC(=S)N1CCN(C/C=C/c2ccccc2)CC1)c1ccc(F)cc1	?	?	?	?	-18.1%	?
Cc1ccc(S(=O)(=O)N2CCCCC2)cc1NC(=O)CCc1nc2ccccc2c(=O)[nH]1	-0.7%	?	?	i	-5.9%	?
Oc1ccc(/C=N/N2CCOCC2)c(O)c1O	12.9%	4.11µM*	4.11µM*	i	12.7%	i
COc1cccc(N/C(SCc2cccc([N+](=O)[O-])c2)=C(/C#N)C(=O)NCc2cccs2)c1	0.2%	?	16.4µM*	i	-3.2%	i
CCC(=O)Oc1c(Sc2ccc(Cl)cc2)c(C)nn1-c1ccccc1	.	?	0.517µM*	.	.	.
COc1ccc(/C=N/n2cnc3c([nH]c4ccc(C)cc43)c2=O)cc1CN1CCCC1	-3.1%	5.17µM*	7.31µM*	?	20.1%	?
CCN(CC)S(=O)(=O)c1ccc(C)c(NC(=O)CNc2cccc(S(=O)(=O)N3CCCC3)c2)c1	-14.3%	18.4µM*	13µM*	i	-5.6%	i
COc1ccc(NC(=O)C2CCCN(C(=O)c3ccc(Cl)cc3)C2)cc1Cl (configuration not stated)	-1.5%	20.6µM*	18.4µM*	i	-3.1%	i
O=C(NC(CC(=O)N1CCN(c2ccc([N+](=O)[O-])cc2)CC1)c1ccccc1)c1ccccc1Cl (configuration not stated)	0.1%	?	16.4µM*	i	-5.8%	i
Nc1ccc(/C=C/c2ccnc3ccccc23)cc1	.	10µM*	11.2µM*	i	.	i
O=C(Cc1cccs1)N(CC1CCCO1)C1(C(=O)NC2CCCC2)CCCCC1 (configuration not stated)	4.6%	?	16.4µM*	i	-2.7%	?
O=C(C1CCCN(c2ncnc3c2nc2n3CCCCC2)C1)N1CCN(c2ccc(F)cc2)CC1 (configuration not stated)	-10.5%	?	?	?	-21.0%	?
CCn1c(SCc2ccc(F)cc2Cl)nnc1-c1nonc1NC(C)=O	.	16.4µM*	18.4µM*	i	.	i
